From PubChem
Pf apPOL inh = Pf-apPOL DNA polymerase inhibition | inhibition, % at 10 µM | 210,000 compounds, 0.25% hits | Recombinant Pf-apPOL, molecular beacon fluorescence, 1.5 h
mHTT CaM bind = disrupts binding of mutant huntingtin to calmodulin. 190,000 compounds, 3.6% hits. inhibition, % at 15 µM. AlphaScreen His-mHTT/GST-CaM binding, luminescence;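 note: 0% = both proteins with DMSO and 100% = one protein alone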
* hit, by the source's call; x = no result given; ! = not active in a repeat. Only some compounds are listed: those with a hit (about 3.6% of all), similar ones and a draw of the others. Cut-off read from the data, not from the text of the source: active = inhibition above about 50%; inactive = the rest.

SMILES	Pf apPOL inh	mHTT CaM bind
O=C(Cc1ccc(Cl)cc1)Nc1cccc(C(=O)Nc2nccs2)c1	9.5	-6.3
CC(=O)c1ccc(S(=O)(=O)N2CCCC(C)(C(=O)NCc3ccc(F)cc3)C2)cc1 (stereo not drawn)	1.7	6.3
COc1nn(C)cc1C(=O)N1CCC(C(=O)Nc2nc(-c3cccnc3)cs2)CC1	-6.3	2.4
O=C(/C=C/c1ccc(-c2ccccc2)o1)c1ccco1	-1.3	48.1
CCn1c(NC(=O)c2ccccc2)nc2ccccc21	0.3	52.9*
CC1(C)Nc2ccc(C(c3ccccc3)(c3ccccc3)c3ccccc3)cc2-c2c1ssc2=S	x	3.6
CCn1ccc2oc(C)c(C(=O)N3CCC(C)CC3)c2c1=O	0.2	-10.1
O=C(NN1CCOCC1)c1ccc(Br)cc1	56.3*	-6.7
CSc1ccc(C2Nc3ccc4ncccc4c3C3=C2C(=O)CCC3)cc1 (stereo not drawn)	0.4	23.0
COc1ccc2c(c1)C(C)=CC(C)(C)N2	-4.3	94.0*!
Clc1ccc(-c2csc(Nc3ccc4c(c3)OCO4)n2)cc1	-6.7	-5.4
CC(=O)c1ccc2c(c1)C1C=CCC1C(c1ccccc1Cl)N2 (stereo not drawn)	2.7	40.0
COc1cc(NC(=O)Cn2cnc([N+](=O)[O-])n2)cc([N+](=O)[O-])c1	1.6	3.0
COc1ccc(N2C(=O)C3C4C=CC(C4)C3(C)C2=O)cc1 (stereo not drawn)	0.3	4.0
Cn1nc(C(=O)NCc2ccccc2)c2c1CCN(C(=O)c1cccs1)C2	-13.5	3.9
Cc1cccc(N2CCN(C(=O)/C=C3\Sc4ccccc4NC3=O)CC2C)c1 (stereo not drawn)	3.9	28.0
O=C(NCc1ccccc1F)C1Cc2ccccc2N2CCN(c3cnccn3)CC12 (stereo not drawn)	47.6	84.0*
COc1ccc(N2CCN(CC(O)COC3CCC(C(C)(C)C)CC3)CC2)cc1 (stereo not drawn)	-2.7	33.8
Cc1ccc(C)c(S(=O)(=O)n2nnc3cc(Cl)ccc32)c1	-1.6	-6.0
Cc1nnc(-c2cc(C)n(CC(=O)Nc3ccc(C)c(Cl)c3)c2C)o1	7.2	38.8
CC1=C/C(=C\c2ccc(-c3ccccc3[N+](=O)[O-])o2)C(=O)O1	-0.3	51.0*
CCCn1cc2c3c(cccc31)CN(C(=O)Cc1ccc(OC)cc1)CC2	-1.9	57.2*
O=C(c1cc(Sc2ccc(F)cc2F)nc2ccccc12)N1CCC2(CC1)OCCO2	-10.3	8.0
COc1ccc(C2=C(Nc3ccc(C(N)=O)cc3)c3ccccc3C2=O)cc1	-0.8	38.0
O=[N+]([O-])c1cccc(C2=CC(c3ccccc3F)n3nnnc3N2)c1 (stereo not drawn)	-2.9	18.0
SMILES	Pf apPOL inh	mHTT CaM bind
Cc1cccc(NC(=O)C2CCN(c3ncc(-c4ccccc4)cn3)CC2)c1	0.7	-8.0
CC(C)Oc1ccc(C(Nc2ccccn2)c2ccc3cccnc3c2O)cc1 (stereo not drawn)	-279.6	98.0*
COc1ccccc1C1CC(c2cc(F)ccc2O)=NN1 (stereo not drawn)	-1.1	40.0
O=C(Cc1cc(-c2cc3ccccc3o2)on1)NCCc1c[nH]c2ccccc12	3.1	-2.9
COc1ccc(NC(=O)Cc2ccccc2[N+](=O)[O-])cc1OC	2.0	1.6
CCC(=O)N1CCc2cc(N3CC(C(=O)N4CCN(C)CC4)CC3=O)ccc21 (stereo not drawn)	-4.2	9.3
CC(C)C1C(=O)N(Cc2cn(CCC3OCCCO3)nn2)CCS(=O)(=O)N1Cc1ccc(-c2ccccc2)cc1 (stereo not drawn)	-15.3	55.7*
Cc1cccc(CNC(=O)c2cn3ccc(C)cc3n2)c1	0.3	-2.9
Cc1ccc(-n2nc3c(c2NC(=O)C2CCCCC2)CSC3)c(C)c1	-8.0	25.0
COc1ccc(-c2coc3c4c(ccc3c2=O)OCN(C(C)c2ccccc2)C4)cc1 (stereo not drawn)	-14.6	11.2
O=C(NCCc1ccccc1)N1CCC(Nc2cccnc2)C1 (stereo not drawn)	-3.2	0.0
Cc1[nH]c2ccc(Br)cc2c(=O)c1CN1CCOCC1	-1.1	-0.8
COCC(=O)N1CCCC2(C1)Nc1ccccc1NC2=NC(C)(C)C (stereo not drawn)	0.3	64.0*
O=C(Cc1cccs1)NCCOc1ccc2nnc(-c3ccc(F)cc3)n2n1	3.4	-4.0
COc1ccc(OC)c(-c2cn3ccn(-c4cccc(F)c4)c(=O)c3n2)c1	-2.7	-2.1
O=C(O)c1ccccc1Nc1ccnc(N2CCOCC2)n1	-1.5	0.0
CC[C@@H]1CC=C[C@H]2[C@H]1C(=O)N(Cc1ccccc1)[C@H]2c1ccc(C(F)(F)F)cc1	-4.0	70.9*
C=CCn1c(=N)n(CC(O)c2ccc(-c3ccccc3)cc2)c2ccccc21 (stereo not drawn)	0.2	96.3*
COc1ccc(C2CC(=O)Nc3n[nH]c(-c4ccc(Cl)cc4)c32)cc1OC (stereo not drawn)	-1.3	4.8
Cc1ccc(CNC(=O)N2CCc3c(nc4cc[nH]n4c3=O)C2)cc1	2.2	-4.0
CCC(CC)C(=O)N1CCCC(C)(C(=O)NCc2cccc(F)c2)C1 (stereo not drawn)	-5.5	-12.9
CCCCCCN1C[C@H](n2cc(-c3ccc(F)cc3)nn2)[C@@H](O)C[C@@H]1c1ccccc1	-1.5	59.7*
CSc1cccc(NC(=O)c2ccccc2O)c1	-12.4	-5.1
COc1ccc(C(=O)N2CCN(c3cccc(Cl)c3)CC2)cc1	-0.8	6.3
CCCCN(CC)C(=O)c1ccccc1F	-4.1	-3.3
SMILES	Pf apPOL inh	mHTT CaM bind
Cc1ccccc1N(C)C(=O)c1noc2c1CCCCC2	-1.7	-3.5
Cc1cccc(OCC(=O)Nc2ccc(Nc3ccccc3)cc2)c1	1.1	73.5*
CCOc1cc(/C=C2/SC(=Nc3ccccc3)NC2=O)ccc1OC	6.3	26.0
Cc1ccc2nc(NC(=O)c3cnccn3)sc2c1	2.0	4.0
COc1ccc(CC(=O)N2CCc3cn(C)c4cccc(c34)C2)cc1	-1.5	57.2*
CCc1ccccc1NC(=O)C1CCCN(c2cnn(Cc3ccccc3)c(=O)c2)C1 (stereo not drawn)	-5.8	6.5
COc1ccc(OC)c(CNC(=O)C2CCN(c3nc4cccnc4s3)CC2)c1	-7.4	-7.5
CCCc1ccc(Oc2cn[nH]c2-c2ccc(O)cc2O)cc1	4.0	81.8*
O=C1OC(c2ccc(Cl)c(Cl)c2)=N/C1=C/c1ccc2c(c1)OCO2	1.8	10.0
OCCCn1c(-c2ccc(I)cc2)csc1=Nc1ccccc1	-4.8	70.0*
COc1ccc2c(c1)-c1cc(Cl)ccc1S(=O)(=O)N2C(C)=O	-2.1	87.0*
COc1ccc(C(=O)N2N=C(c3ccc(Br)cc3)CC2(O)C(F)(F)F)cc1 (stereo not drawn)	1.5	24.0
COc1ccc(-c2cc3nc4c(c(=O)n3[nH]2)CN(C(=O)c2ccc(C)c(F)c2)CC4)cc1	40.6	79.8*
O=[N+]([O-])c1cccc2ccc(Nc3ccccn3)nc12	3.4	13.7
CCOc1ccccc1C(=O)N1CCC2(CC1)NC(=O)N(Cc1ccc(Cl)cc1)C2=O	-2.0	55.0*
O=c1oc(=O)n(Cc2ccc(Cl)c(Cl)c2)c2ccccc12	-3.1	99.0*
COc1cc(C2C(C#N)=C(N)Oc3n[nH]c(C(F)(F)F)c32)cc(OC)c1OC (stereo not drawn)	-0.5	7.0
CC1=C(C(=O)Nc2cccc(C(F)(F)F)c2)C2(CCCCCC2)OC1=O	-2.1	98.3*
O=C(NCCCN1CCOCC1)c1cc2n(n1)CCCN(Cc1ccc(Cl)cc1)C2=O	-0.4	0.6
COc1ccc(C2CC(c3ccccc3Cl)=NN2C(=O)CN(C)C(C)=O)cc1 (stereo not drawn)	-11.5	95.7*
CCOc1cccc2cc(C(=O)NC(C)=O)c(=Nc3cccc(C)c3)oc12	-5.7	0.0
